This assay concerns the target PEG-3 (UniProt Q6IN02). The assay is described as follows: GAPDH versus PEG-3 reporter suppression – cell-based, luminescence, counter-screen for PEG-3 promoter inhibitor project, SAR follow-up (AID 651551). Particulars: HeLa PEG-Prom / GAPDH luciferase reporter, 6 or 24 h, run 3, 24 h; at 99 µM (top of the series).
For `Cc1cc(NC(=O)c2ccccc2C(F)(F)F)n(-c2nc3ccccc3[nH]2)n1`, the inhibition % (higher = more inhibition) turned out to be 94.1%.
For the compound `Cc1cc(NC(=O)c2ccccc2C)n(-c2nc3ccccc3[nH]2)n1`, the inhibition % (higher = more inhibition) stood at 38%.
For `Cc1cc(NC(=O)c2ccccc2)n(-c2nc3ccccc3[nH]2)n1` the value was 79.1%.
For `CCCn1nc(C(=O)Nc2nc(-c3ccccn3)cs2)c2ccccc2c1=O` the value was 40.8%.
As for `COc1ccc(-n2nc(C(=O)NCC(=O)Nc3ccc(OC)c(OC)c3)c3ccccc3c2=O)cc1`, the inhibition % (higher = more inhibition) stood at 34.1%.
For `Cc1nc(NC(=O)c2ccccc2)sc1-c1csc(Nc2ccccc2)n1` the value was 76.8%; for `Cc1cc(NC(=O)c2ccccc2)n(-c2nc3ccccc3n2C)n1`, 3.97%; for `O=C(Nc1nccs1)c1nn(-c2ccccc2)c(=O)c2ccccc12`, 29.1%.
For the compound `COc1ccccc1Nc1nc(-c2sc(NC(=O)c3ccco3)nc2C)cs1`, the inhibition % (higher = more inhibition) turned out to be 21.6%.
The same measure for `Cc1nc(NC(=O)c2ccccc2)sc1-c1csc(Nc2ccccc2Cl)n1`: -104%; for `Cc1ccc(Cl)cc1Nc1nc(-c2sc(NC(=O)c3ccco3)nc2C)cs1`: -26.2%; for `CCCn1nc(C(=O)Nc2nc(-c3ccncc3)cs2)c2ccccc2c1=O`: 44.6%.
For `CCn1cc(C(=O)NCc2ccco2)c(=O)c2cc(S(=O)(=O)N3CCCC3)ccc21` the value was 46.7%; for `COCCCNC(=O)c1ccc(Cn2c(=O)c3ccccc3n(Cc3ccccc3C#N)c2=O)cc1`, 73.4%; for `O=C(Nc1nc2ccccc2s1)c1nn(-c2ccccc2)c(=O)c2ccccc12`, -21.2%.
Consider `COc1ccc(Cl)cc1Nc1nc(-c2sc(NC(=O)c3ccccc3)nc2C)cs1`, for which the inhibition % (higher = more inhibition) was determined as 60.5%.
Consider `CCCn1nc(C(=O)Nc2nc3ccccc3s2)c2ccccc2c1=O`, for which the inhibition % (higher = more inhibition) came out at 16.5%.
As for `Cc1nc(NC(=O)c2ccccc2)sc1-c1csc(Nc2cccc(Cl)c2C)n1`, the inhibition % (higher = more inhibition) is -61.4%.
For `COc1ccc(-n2nc(C(=O)NCC(=O)Nc3cc(OC)c(OC)c(OC)c3)c3ccccc3c2=O)cc1OC` the value was 34.1%.
For `Cc1cc(NC(=O)c2cccc(C)c2C)n(-c2nc3ccccc3[nH]2)n1` the value was 3.97%.
As for `COc1ccc(-n2nc(C(=O)NCC(=O)Nc3cccc(OC)c3)c3ccccc3c2=O)cc1`, the inhibition % (higher = more inhibition) was 8.99%.
In the case of `O=C(Nc1nc(-c2ccccc2)cs1)c1nn(-c2ccccc2)c(=O)c2ccccc12`, the inhibition % (higher = more inhibition) is 11.5%.
For `CCn1nc(C(=O)Nc2nc(-c3ccccn3)cs2)c2ccccc2c1=O`, the inhibition % (higher = more inhibition) came to 39.1%.

The values are drawn from PubChem BioAssay AID651551 (Sanford-Burnham Center for Chemical Genomics, 2012).
